The source made the active and inactive calls. The rule behind the calls is not given here.
Assay: Vero 76 cell cytotoxicity, cytotoxicity control for VEEV inhibitor project, set 7 (AID 624450)
Settings: Vero 76 cell viability, cytotoxicity counter-screen; series mostly up to 25 µM

| Compound | outcome |
| --- | --- |
| COc1cccc(-n2c(CN3CCNCC3)nc3ccc([N+](=O)[O-])cc3c2=O)c1 | inactive |
| O=c1c2cc([N+](=O)[O-])ccc2nc(CN2CCNCC2)n1-c1ccsc1 | inactive |
| CCN1CCN(Cc2nc3ccc([N+](=O)[O-])cc3c(=O)n2-c2ccccc2F)CC1 | inactive |
| COc1ccc(-n2c(CN3CCNCC3)nc3ccc([N+](=O)[O-])cc3c2=O)cc1 | inactive |
| COc1ccccc1-n1c(CN2CCNCC2)nc2ccc([N+](=O)[O-])cc2c1=O | inactive |
| CCN1CCN(Cc2nc3ccc([N+](=O)[O-])cc3c(=O)n2C)CC1 | inactive |
| CCN1CCN(Cc2nc3ccc(C(=O)O)cc3c(=O)n2-c2ccccc2)CC1 | inactive |

Reference: PubChem BioAssay AID624450 (Southern Research Specialized Biocontainment Screening …, 2012)
